Several values for one entry are separate records, joined by “and”; a condition that tells them apart may be missing. Identical values can stand only once. In all, about 73,000 compounds went through this assay and about 350 (0.48%) were called active. About 17% were inconclusive and are not listed. Calls follow the shape of the dose curve; as a rule, active = well fitted activation curve with a large enough effect in the main read-out, with a control signal flat (not every such curve was filed as active); inconclusive = small, poorly fitted or top-dose-only effect, or a change in a side signal; inactive = no such curve, though single readings can be large or run the other way; reference of the percent scale not stated here. Only a selection was taken, and actives are over-represented in it overall. More than one record can exist for a structure, and the calls need not agree.
Key:
[1] = qHTS Assay for Agonists of the Thyroid Stimulating Hormone Receptor; settings: HEK293-CNG-TSHR cells, membrane potential dye, cAMP; measured here: parental cells max response
Text: (§1) NIH Chemical Genomics Center [NCGC]
(§2) NIH Molecular Libraries Screening Centers Network [MLSCN]
(§3) PI Name: Dr. Marvin Gershengorn, NIH
(§4) Thyroid Stimulating Hormone Receptor
(§5) TSH is an alpha/beta heterodimeric glycoprotein hormone secreted from the anterior pituitary gland which belongs to the glycoprotein hormone family. The actions of TSH are mediated by a seven-transmembrane receptor, which upon TSH binding couples preferentially to the G-alpha (s) protein (Gs), resulting in activation of adenylate cyclase and increase in cyclic adenosine 3', 5' monophosphate (cAMP). The TSH receptor (THSR) is mainly expressed in thyroid follicular cells and regulates their growth and function. Recombinant TSH is used to activate TSHR in patients with thyroid cancer receiving thyroid hormone suppression therapy and to screen for residual tumor after surgery, but it is expensive and must be administered intramuscularly. An orally active small molecule TSHR agonist would serve as an invaluable research tool for studying TSHR pharmacology and physiology, and would have multiple advantages in therapeutic settings. However, no selective small molecule agonist of the TSH receptor exists, and no small molecule screen for TSHR agonists has ever been reported.
(§6) This cell based assay utilized a cyclic nucleotide gated ion channel (CNG) as a biosensor for cAMP induction by potential TSHR agonists.
(§7) HEK 293 cells stably expressing the TSHR as well as a modified CNG were purchased from BD biosciences. Stimulation of cAMP production causes the CNG to open and subsequent membrane depolarization to occur. A fluorescent membrane potential dye (BD biosciences) was utilized to detect cAMP stimulation in TSHR cells.
(§8) The cells were maintained in DMEM medium (Invitrogen) containing 10 % FBS (Hyclone), 100 units/ml Penicillin, 100 ug/ml Streptomycin (Invitrogen), and 250 ug/ml Geneticin (Invitrogen) and 1 ug/ml Puromycin (Invitrogen) at 37C in 5% CO2. HEK 293 cells expressing CNG but without TSHR (parental cells) were used in concert to control for compounds signaling through endogenous receptors and targets of HEK 293 cells.
(§9) NCGC Assay Protocol Summary:
(§10) High Throughput Screening. Freshly passaged cells (TSHR or parental) were dispensed into 1536-well assay plates at 4 ul/well in DMEM containing phenol red (Invitrogen), 10% FCS (Hyclone), and 100 units/ml Penicillin, 100 ug/ml Streptomycin (Invitrogen) and incubated at 37 C with 5% CO2 for 20 to 36 hrs before the robotic screening. The screen was initiated by addition of 4 ul/well membrane potential dye containing 100 uM RO 20-1724 (Sigma Aldrich), followed by 60 min incubation at room temperature to allow for dye equilibration across the cell membrane. 23 nl/well compound or control was then added to the assay plates, which were incubated for additional 30 min before reading a Envision fluorescence plate reader (Perkin Elmer) in bottom-read mode for fluorescence intensity (emission at 590 nm).
(§11) Keywords: Thyroid-stimulating hormone TSH, TSHR, TSHR agonist, quantitative high throughput screening, qHTS, HTS, probe identification, CNG, cAMP, cyclic nucleotide gated ion channel PubChem

[2] = biological target: Thyrotropin receptor (Homo sapiens) (UniProt P16473); assay: as above; settings: HEK293-CNG-TSHR cells (CNG channel as cAMP sensor), membrane potential dye, cAMP; series mostly up to 57.1 µM
Text: as §1, §2, §3, §4, §5, §6, §7, §8, §9, §10, §11
Potency is read from the fitted curve at half-maximal effect.

Chain of Thyrotropin receptor (Homo sapiens) (P16473 whole entry, looked up): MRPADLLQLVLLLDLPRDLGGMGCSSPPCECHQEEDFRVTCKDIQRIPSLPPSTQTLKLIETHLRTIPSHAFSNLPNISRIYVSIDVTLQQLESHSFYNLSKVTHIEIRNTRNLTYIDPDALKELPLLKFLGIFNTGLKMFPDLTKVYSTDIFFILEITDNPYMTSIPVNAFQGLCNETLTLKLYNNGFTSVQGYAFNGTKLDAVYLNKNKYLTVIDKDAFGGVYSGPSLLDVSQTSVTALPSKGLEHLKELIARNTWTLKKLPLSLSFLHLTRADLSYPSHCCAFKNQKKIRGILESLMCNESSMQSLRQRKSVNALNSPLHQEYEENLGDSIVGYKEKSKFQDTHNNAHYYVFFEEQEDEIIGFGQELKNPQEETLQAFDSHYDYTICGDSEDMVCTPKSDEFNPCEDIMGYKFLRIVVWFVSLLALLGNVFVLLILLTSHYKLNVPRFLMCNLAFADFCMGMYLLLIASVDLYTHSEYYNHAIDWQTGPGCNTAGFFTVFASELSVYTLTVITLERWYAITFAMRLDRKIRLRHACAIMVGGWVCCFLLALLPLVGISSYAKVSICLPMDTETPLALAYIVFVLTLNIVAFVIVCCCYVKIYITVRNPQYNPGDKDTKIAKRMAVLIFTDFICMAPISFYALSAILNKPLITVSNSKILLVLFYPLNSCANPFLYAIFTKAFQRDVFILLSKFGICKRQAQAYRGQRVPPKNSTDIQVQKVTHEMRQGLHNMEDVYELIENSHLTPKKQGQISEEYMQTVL

Row | SMILES | activation [1] | Potency [2]
1 | Clc1ccc([C@@H]2C[C@H]3CC[C@@H]2N3)cn1 | 5.78% | inactive
2 | C/C(=C\C=C/[C@@H](C)C(=O)O)[C@H]1CN[C@H](C(=O)O)[C@@H]1CC(=O)O | 10.5% | inactive
3 | CNCC[C@H](Oc1ccc(C(F)(F)F)cc1)c1ccccc1 |  | inactive and 126 nM (active)
4 | C=CCN1C(=O)C2(C(C(=O)OCC)=C(N)Oc3c2c(=O)oc2ccccc32)c2ccccc21 (centres undefined) | -2.59% | 1000 nM (active)
5 | Clc1cccc(Cl)c1Cl | 22.7% | inactive
6 | CCOC(=O)CC1=C(C(=O)OCC)C2(C(=O)N1)C(C(=O)OC)=C(N)Oc1ccccc12 (centres undefined) | 2.69% | inactive
7 | CN1[C@H]2CC(OC(=O)[C@@H](CO)c3ccccc3)C[C@H]1[C@H]1O[C@H]12 (some centres undefined) | 8.99% | inactive
8 | CN=C(NC#N)NCCSCc1nc[nH]c1C | 6.37% and -0.29% | inactive
9 | C[C@]12CC[C@H](O)C[C@@H]1CC[C@H]1[C@H]2CC[C@]2(C)C(=O)CC[C@@H]12 | -0.6% and 8.47% and 0.887% | inactive
10 | CCOC(=O)C1=C(C)OC(N)=C(C(=O)OC)C12C(=O)Nc1ccc(Br)cc12 (centres undefined) | 2.68% | inactive

Reference: PubChem BioAssay AID926 (National Center for Advancing Translational Sciences (NCATS), 2007)
